High-throughput results (PubChem)
An excerpt weighted towards active compounds, which were near 19% of everything screened.
HT1080-NT tox = kills 2HG-producing HT-1080-NT fibrosarcoma cells; Potency, µM (highest dose often 46.1 µM), for the others: top-dose activity, negative = less viability, most hits filed as cytotoxic; HT-1080-NT fibrosarcoma viability, CellTiter-Glo ATP luminescence, 48 h; actives 1.6% (n = 360,000);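 further: NT is the 2HG producing partner of a matched IDH1 knockdown line; potency means the concentration at half of the fitted maximal effect; 0% = DMSO-treated cells and -100% = media-only wells without cells; nearly all actives have a fitted effect of over 55% in size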
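Fibrosarcoma NT cells, 750 per well in 5% FBS RPMI, were exposed to compound for 48 hours. Viability: CellTiter-Glo luminescence.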
TDP1 cell CPT = growth inhibition of DT40 Tdp1-/-;hTDP1 cells with camptothecin (screen for TDP1 inhibitors). chicken DT40 Tdp1-/-;hTDP1 cells + 20 nM CPT, ATP luminescence, 48 h. AID 686979. actives 12% (n = 420,000). Potency, µM (titrated, usually from 46.2 µM), for inactives: at the top dose activity change, negative = growth inhibition, actives largely listed as inhibitors; further: potency means the concentration at half of the fitted maximal effect; nearly all actives have a fitted effect of over 55% in size
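Chicken DT40 Tdp1-/- cells complemented with human TDP1, 400 cells/well, exposed to compounds plus 20 nM camptothecin for at least 48 h at 37 C; viability read as ATP content by CellTiter-Glo luminescence.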
IL1B secr inh = inhibitors of inflammasome signaling (IL-1 beta secretion) | THP-1 LPS/ATP IL-1B secretion, AlphaLISA, 16 h; active compounds read low | activity change, % at 57.5 µM | actives 4.7% (n = 360,000) | AID 743279; in the data active means activity change below about -50%; inconclusive means mostly about -30% to -49%
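Secreted IL-1B measured by AlphaLISA bead assay after 16 h compound exposure of THP-1 cells; compounds (final up to 57.5 uM) added 1 h before LPS (250 ng/mL) and ATP (1.25 mM) stimulation; lower signal means less secretion.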
DT40 TDP1 no CPT = qHTS for Inhibitors of human tyrosyl-DNA phosphodiesterase 1 (TDP1): qHTS in cells in absence of CPT | DT40 Tdp1-/- hTDP1 cells, no CPT, ATP luminescence, 48 h | Potency, µM (titrated, usually from 46.2 µM), for the others: at the highest dose activity change, negative = growth inhibition, hits mostly inhibitors | actives 15% (n = 420,000); further: potency means the concentration at half of the fitted maximal effect; nearly all actives have a fitted effect of over 55% in size
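Chicken DT40 Tdp1-/- cells complemented with human TDP1, screened without camptothecin (DMSO vehicle only), 400 cells/well. Compounds pin-transferred, cells incubated at 37 °C for at least 48 hr. Growth read as ATP-dependent luminescence (CellTiter-Glo, 30 min at RT).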
HT1080 IDH1KD tx = HT-1080 IDH1 knockdown cell toxicity (counter line) | HT-1080 IDH1 knockdown viability, ATP luminescence, 48 h | Potency, µM (top dose mostly 46.1 µM), for the others: at the highest dose activity, negative = toxicity, usual class: cytotoxic | actives 2% (n = 360,000) | AID 686971;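 further: potency means the concentration at half of the fitted maximal effect; 0% = DMSO wells and -100% = cell-free medium wells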
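Using the IDH1-knockdown HT-1080 line run in the same batch and compound series as the NT line, viability after 48 h at 37 °C was determined by CellTiter-Glo luminescence and expressed as % activity.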
* marks the source's active call; other numbers are inactive results; i = inactive; ? = inconclusive; nt = no result given; [ ] = remark or other dose. Unless noted, the call rests on the fitted dose curve; in most records, active means well fitted curve in the direction sought with a large enough effect; inconclusive means small, poorly fitted or top-dose-only effect, or another doubt; inactive means no such curve, though single readings can be large; an effect the other way counts as inactive or inconclusive. Unless noted, on the % scale 0 is the no-effect control and ±100 the full control effect.

SMILES | HT1080-NT tox | TDP1 cell CPT | IL1B secr inh | DT40 TDP1 no CPT | HT1080 IDH1KD tx
CN1CCN(C2=Nc3ccccc3Sc3ccc(Cl)cc32)CC1 | nt | ? | nt | 11µM* | nt
CCOc1cc(OCC)cc(C(=O)NCCCN2CCOCC2)c1 | 17% | -10% | -3 | 4% | 15%
CC(=O)c1ccc(NC(=O)/C(Cl)=C/c2ccccc2)cc1 | 17% | 5% | -62* | 0% | 19%
COc1ccc(S(=O)(=O)N(CC(=O)Nc2ccc(S(=O)(=O)N3CCOCC3)cc2)c2ccccc2)cc1 | -11% | -68% | 19 | 0.16µM* | -15%
COc1ccc(-c2cc(C(=O)OCC(=O)c3cccc(OC)c3)c3cccc(Cl)c3n2)cc1 | nt | -4% | nt | -19% | nt
Nc1c(C(=O)Nc2ccc(Cl)cc2)sc2nc(N3CCOCC3)c3c(c12)CCCC3 | 1% | ? | 0 | 15µM* | -3%
CC1=NN(c2nc(-c3ccccc3)cs2)C(=O)C1N=Nc1ccccc1 (centres undefined) | 16% | ? | 3 | 15µM* | 2%
Cc1ccc(NC(=O)c2ccccc2CCc2ccccc2)c(C)c1 | -23% | -10% | 0 | -26% | -8%
CC(=O)Cn1ncc(Br)c(Br)c1=O | 10µM* | 5.8µM* | -96* | 5.2µM* | 7.3µM*
Cc1cc(-c2nc3ncccc3o2)ccc1NC(=O)COc1ccc(C(C)(C)C)cc1 | nt | 18µM* | nt | 16µM* | nt
COc1ccc(C(=O)NCC2CCCO2)cc1 (centres undefined) | -6% | -3% | 4 | 1% | 0%
COc1ccc(CNC(C)CCc2ccccc2)cc1 (centres undefined) | -17% | ? | -8 | ? | -18%
COC(=O)c1ccc(Cl)c(NC(=O)CN(c2ccccc2)S(=O)(=O)c2ccc(OC)cc2)c1 | -1% | ? | 12 | 16µM* | -10%
CC(=O)Nc1ccc(Nc2cc(C)c3ccccc3n2)cc1 | 12% | ? | -92* | ? | 7%
O=C(NCCN1CCOCC1)C1CC(=O)N(c2ccc(F)cc2)C1 (centres undefined) | 19% | -3% | -12 | ? | 5%
COc1ccc(CN(CCCn2cnc3c(OC)ncnc32)CCCn2cnc3c(OC)ncnc32)cc1 | 13% | ? | 18 | ? | 8%
CCC(C)(C)NC(=O)C(c1ccc(F)cc1)N(Cc1ccco1)C(=O)c1snc(C(N)=O)c1N (centres undefined) | ? | ? | -2 | -37% | ?
CC(=O)Nc1ccc(S(=O)(=O)N2c3ccc(F)cc3CCC2C)cc1 (centres undefined) | ? | 7.3µM* | 75 | 5.8µM* | 21µM*
CN(C)S(=O)(=O)c1cccc(COC(=O)C2=COCCO2)c1 | -1% | -7% | 0 | -10% | 0%
CN(CC(=O)Nc1cccc(F)c1)C(=O)c1ccc(OCc2cn3ccccc3n2)cc1 | -12% | ? | -2 | 15µM* | -8%
COc1ccc(S(=O)(=O)NCc2ccccn2)cc1OC | 13% | 8% | 40 | -3% | 22%
Cc1cc(C)c(CN2CCN(C(=O)Cn3cnc4c(NCc5ccccc5)ncnc43)CC2)c(C)c1 | ? | 5.8µM* | ? | 1.8µM* | ?
Nc1ccc2c(c1Cl)C(=O)c1ccc(N)c(Cl)c1C2=O | 2% | 2% | -20 | ? | -2%
Cc1c(C(=O)NCC2COc3ccccc3O2)oc2ccc(S(=O)(=O)N3CC(C)CC(C)C3)cc12 (centres undefined) | 0% | 18µM* | -15 | 13µM* | -1%
CCN(C[C@H]1N[C@@](Cc2ccccc2)(C(=O)OC)[C@H]2C(=O)N(Cc3ccccc3)C(=O)[C@@H]12)C(=O)NC(C)C | 7% | ? | 24 | ? | 10%
SMILES | HT1080-NT tox | TDP1 cell CPT | IL1B secr inh | DT40 TDP1 no CPT | HT1080 IDH1KD tx
CC(=O)c1ccc(N2CCN(C(=O)c3ccc4[nH]c(C)c(C)c4c3)CC2)cc1 | ? | 21µM* | -12 | 16µM* | -10%
O=C(NCC1COc2ccccc2O1)c1cc(S(=O)(=O)N2CCOCC2)c(Cl)cc1Cl (centres undefined) | -1% | ? | -8 | -27% | -16%
Cn1c(N2CCOCC2)c(/C=N/OC(=O)c2ccc(F)cc2)c2ccccc21 | 2.8µM* | 3.7µM* | 42 | 2.9µM* | 3.2µM*
COc1ccc(NC(=O)c2cc(S(=O)(=O)N3CCOCC3)ccc2C)cc1S(=O)(=O)N1CCOCC1 | 7% | -18% | 4 | -18% | 7%
COc1ccc(C2=CC(=O)C[C@H](CN3C(=O)c4ccccc4C3=O)N(C(=O)OC(C)(C)C)O2)cc1 | 2% | ? | 14 | ? | 7%
Cc1ccc(O)c(-c2cc(C(=O)Nc3ccc(S(=O)(=O)N4CC(C)OC(C)C4)cc3)[nH]n2)c1 (centres undefined) | ? | 26µM* | -74* | 23µM* | -29%
Nc1nonc1C(=O)NCCNCc1ccccc1 | -7% | -15% | 19 | -25% | -4%
O=C(c1cnccn1)N1CCC2(CC1)CN(c1ccccn1)C2 | nt | 2% | nt | 0% | nt
O=C(NCCc1nnc2n1CCN(Cc1ccc(F)c(F)c1)CC2)c1ccoc1 | nt | 8% | nt | -17% | nt
O=C(N/N=C/c1cccs1)c1cccc2cc[nH]c12 | ? | ? | -25 | ? | 16µM*
O=C(Nc1cnc(N2CCN(c3ccccc3)CC2)c(C(=O)O)c1)c1cccs1 | nt | 3% | nt | -21% | nt
CC(C)Nc1nnc(SCC(=O)Nc2sccc2C#N)s1 | -1% | ? | 0 | ? | -1%
Clc1ccc(Nc2nc(N3CCOCC3)nc(N3CCOCC3)n2)cc1Cl | 1% | ? | -28 | 9.2µM* | -27%
O=C(/C=C1\C(=O)Nc2ccccc21)/C=C1\C(=O)Nc2ccccc21 | ? | 1.5µM* | -2 | 1.8µM* | ?
COCCn1c(SCC(=O)c2ccc(Cl)cc2)nnc1C(C)C | ? | ? | 13 | 21µM* | ?
CCOc1ccc2nc(NC(=O)c3ccccc3)sc2c1 | nt | 13µM* | nt | 23µM* | nt
O=S1(=O)N[C@@H](Cc2ccccc2)COc2cc(N3CCN(Cc4ccccc4F)CC3)ccc21 | -3% | -30% | -13 | 21µM* | 3%
CC1CCc2c(sc(/N=C/N(C)C)c2C#N)C1 (centres undefined) | -12% | ? | -63* | -20% | 1%
O=C(CCCCCn1c(=S)[nH]c2cc3c(cc2c1=O)OCO3)N1CCN(Cc2ccccc2)CC1 | -14% | 9.2µM* | 30 | -29% | -25%
CCOc1ccc2nc(N3CCC(C(=O)N4CCN(c5ccccn5)CC4)CC3)sc2c1 | -17% | 5.8µM* | -7 | 6.5µM* | -15%
O=C(NCCc1ccccc1)c1cnc2sc(N3CCOCC3)nn2c1=O | nt | -13% | nt | -9% | nt
